Sampled rows, rich in hits. Any-hit rate of the full collection: about 10%.
SW480 rereplic = induces DNA re-replication in SW480 colon adenocarcinoma cells; SW480 DNA re-replication, Hoechst DNA content imaging, 48 h; Potency, µM (doses to about 46.1 µM), inactives show top-dose re-replication activation, actives largely listed as activators; actives 1.8% (n = 340,000); AID 624297; further: % of control where 0% means no effect; nearly all actives have a fitted effect of over 55% in size
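Readout is total intensity of Hoechst-stained nuclei, excited at 405 nm and collected at 500-530 nm. Compound treatment lasted 48 hr at 37 C in 5% CO2 before staining.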
RORg inh = inhibitors of mouse ROR gamma transcriptional activity. P51450. Drosophila S2 Gal4-RORgamma UAS-luciferase reporter, 20 h. Potency, µM (titrated, usually from 53.6 µM), inactives show at the top dose activity change, negative = inhibition, hits mostly inhibitors. actives 5.4% (n = 310,000). AID 2551; further: on the % scale 0 is the no-effect control and ±100 the full control effect; nearly all actives have a fitted effect of over 60% in size
Target sequence (P51450 whole entry, looked up, the tested form may be a part): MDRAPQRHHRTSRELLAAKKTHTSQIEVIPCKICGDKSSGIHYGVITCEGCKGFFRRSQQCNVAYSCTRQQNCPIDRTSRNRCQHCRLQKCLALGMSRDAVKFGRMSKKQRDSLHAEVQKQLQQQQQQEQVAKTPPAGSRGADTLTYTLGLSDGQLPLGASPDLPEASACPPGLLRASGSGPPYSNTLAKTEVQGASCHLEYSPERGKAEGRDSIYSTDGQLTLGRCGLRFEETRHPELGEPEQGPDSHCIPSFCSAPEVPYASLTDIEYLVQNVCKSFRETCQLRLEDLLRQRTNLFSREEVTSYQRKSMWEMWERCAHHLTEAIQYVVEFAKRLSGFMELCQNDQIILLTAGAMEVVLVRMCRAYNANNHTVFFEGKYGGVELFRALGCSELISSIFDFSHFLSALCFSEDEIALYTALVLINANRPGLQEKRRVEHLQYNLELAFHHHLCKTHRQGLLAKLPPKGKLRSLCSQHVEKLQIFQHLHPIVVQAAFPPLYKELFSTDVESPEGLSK
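Luminescence from a UAS-regulated Photinus luciferase reporter in stably transfected Drosophila Schneider cells is measured; decreased signal marks ROR gamma inhibition. Fusion expression is induced by 700 uM copper sulfate for 20 hr.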
ELG1 repair inh = inhibitors of ELG1-dependent DNA repair in HEK293T cells; HEK293T ELG1-luciferase reporter, luminescence, 16 h; DNA damage induced by 5-fluorouridine; Potency, µM (doses to about 46.1 µM), inactives show at the highest dose activity change, negative = inhibition, actives largely listed as inhibitors; actives 2.3% (n = 330,000); AID 504467; further: on the % scale 0 is the no-effect control and ±100 the full control effect; nearly all actives have a fitted effect of over 55% in size
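Step one: seed 2,000 cells per well. Step two: pin-transfer compound or DMSO alongside 5-fluorouridine. Step three: incubate 16 hr, 37 °C, 5% CO2. Step four: add ONE-Glo, wait 30 min, read luminescence.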
VP16 counter = counter-screen for ROR gamma inhibitors: Gal4-VP16 reporter. AID 2546. actives 3.5% (n = 310,000). Drosophila S2 Gal4-VP16 UAS-luciferase, luminescence, 20 h. Potency, µM (highest dose often 53.6 µM), for inactives: at the highest dose activity, negative = inhibition, most hits filed as inhibitors;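 further: Gal4-VP16 expression switched on by copper sulfate through the metallothionein promoter; on the % scale 0 is the no-effect control and ±100 the full control effect; nearly all actives have a fitted effect of over 50% in size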
MCF10A rereplic = DNA re-replication induction in MCF 10a cells; MCF 10A DNA re-replication, Hoechst nuclear intensity, 48 h; Potency, µM (doses to about 46.1 µM), for inactives: at the top dose activity, positive = re-replication, hits mostly activators; actives 2.9% (n = 350,000); AID 624296; further: % of control where 0% means no effect; nearly all actives have a fitted effect of over 50% in size
Starred values were filed as active, the others as inactive; ? = inconclusive; · = no result shown; [ ] = dose if it differs, or a comment. The call rests on the fitted dose curve; in most records, active means well fitted curve in the direction sought with a large enough effect; inconclusive means small, poorly fitted or top-dose-only effect, or another doubt; inactive means no such curve, though single readings can be large; an effect the other way counts as inactive or inconclusive. Potency means the concentration at half of the fitted maximal effect.

SMILES | SW480 rereplic | RORg inh | ELG1 repair inh | VP16 counter | MCF10A rereplic
CC1=C(C(=O)Nc2nc3ccccc3s2)C(c2ccco2)C(C#N)=C(SCC(=O)NC2CCCCC2)N1 (centres undefined) | 18µM* | 41% | ? | -6% | 15µM*
O=c1c2ccccc2c(C=Nc2ccc(Cl)cn2)c(O)n1-c1cc(Cl)ccc1N1CCOCC1 | -2% | -13% | 1% | 4% | 16%
CCn1c(-c2cccn(Cc3ccccc3)c2=O)n[nH]c1=S | -18% | -32% | -3% | 8% | -2%
O=C1NN=COc2ccccc21 | 1% | 13µM* | -13% | -5% | 8%
Cc1cc(NC(=O)CSc2nc3c(sc4ccccc43)c(=O)n2CCCN2CCOCC2)n[nH]1 | 7.3µM* | -13% | ? | -20% | ?
Cc1cc(O)c2c(c1)CC1C3CCC4CC(=O)CCC4(C)C3CC(=O)C21C (centres undefined) | ? | · | · | · | 16µM*
CCCN1CCc2c(sc(NC(=O)c3ccc(S(=O)(=O)N(C)c4ccccc4)cc3)c2C(=O)NC)C1 | ? | ? | 23µM* | ? | ?
CCNC(=S)NC1CC2CCC(C1)N2Cc1ccccc1 (centres undefined) | 0% | 4% | 3% | 8% | -5%
COc1ccccc1CNC(=O)c1ccc(N2CCOCC2)c([N+](=O)[O-])c1 | -55% | 4% | 5% | -13%[10 µM] | -1%
O=C(CNC(=O)c1ccccc1)N/N=C/c1cn[nH]c1-c1ccccc1 | -5% | -14% | -16% | ? | 0%
N#Cc1c(SCC(=O)Nc2nccs2)nc2c(c1-c1ccco1)CCCC2 | ? | 10µM* | ? | 2% | 7%
Cc1ccc(C(C)C)c(OCc2ccc(C(=O)N/N=C/c3cccc(O)c3O)cc2)c1 | ? | 1µM* | 20% | 2.5µM* | ?
CC(Nc1ccc(Cl)cc1)c1cc(Cl)ccc1O (centres undefined) | 2% | ? | 1% | 13µM* | 16%
CC(C)NC(=O)C1COc2ccccc2O1 (centres undefined) | -5% | -33% | 12% | 1% | 1%
COc1cc2oc(=O)cc(-c3ccc(-c4ccc(CO)cc4)cc3)c2c(OC)c1OC | -12% | 16% | 5.8µM* | -4% | ?
CC(C)C(=O)N1CCN(c2ccccc2NC(=S)NC(=O)c2cccs2)CC1 | ? | 14µM* | ? | ? | -1%
C1CCCCCC(=NNc2nn[nH]n2)CCCCC1 | 8% | 2% | ? | -1% | 0%
Cc1c(C(=O)Nc2cc(S(=O)(=O)N3CCOCC3)ccc2N2CCN(C)CC2)oc2ccccc12 | 0% | -2% | 16µM* | -5% | 16%
Cc1cccc(Nc2ncnc3c2cnn3C)c1 | -11% | 12% | 17% | -21% | 7%
Cc1ccc(Cl)c(OC(=O)Cn2cnc3c2c(=O)n(C)c(=O)n3C)c1 | 6% | 3% | -3% | 1% | 11%
S=C1SCN(Cc2cccnc2)CN1Cc1cccnc1 | ? | 0.63µM* | 23µM* | 5.6µM* | 13µM*
O=C(Nc1cnccn1)c1ccc(F)cc1Cl | -1% | 0% | -1% | 14% | 11%
Cc1ccc(NC2CCCN(C(=O)c3ccc4[nH]ccc4c3)C2)cc1C (centres undefined) | 1% | 16% | ? | -10% | 5%
Cc1ccnc(Nc2nc(-c3c(C)nc4sccn34)cs2)c1 | -10% | -82% | 26µM* | ? | ?
O=S(=O)(O)c1ccc2c(c1)-c1nc-2nc2[nH]c(nc3nc(nc4[nH]c(n1)c1ccc(S(=O)(=O)O)cc41)-c1ccc(S(=O)(=O)O)cc1-3)c1ccc(S(=O)(=O)O)cc21 | · | -39% | · | -24% | ·
SMILES | SW480 rereplic | RORg inh | ELG1 repair inh | VP16 counter | MCF10A rereplic
C=CCC(c1ccccc1)N(C(C)=O)c1ccco1 (centres undefined) | -7% | 38% | ? | -9%[10 µM] | 2%
CCOC(=O)c1sc(NC(=S)NC(=O)CC(C)C)cc1C | -3% | 5.6µM* | 30% | ? | 3%
O=C(COC(=O)c1ccccc1Br)NCCC1=CCCCC1 | ? | ? | 13% | -18% | -6%
COc1ccc(N2CCN(C(CNC(=O)c3ccc4c(c3)OCO4)c3ccco3)CC2)cc1 (centres undefined) | 2% | -1% | ? | -10% | -2%
CC(C)(C)C(=O)OCOP(=O)(COCCn1cnc2c(N)ncnc21)OCOC(=O)C(C)(C)C | 15% | -15%[10 µM] | · | -3% | 8%
O=C(NC1CCCCC1)C1COc2ccccc2O1 (centres undefined) | -2% | · | ? | · | 3%
NC(=S)Nn1c(CCC(=O)O)ccc1-c1ccccc1 | -2% | -1% | 2% | -10% | -1%
CCOC(=O)c1nc(NNC(=O)c2ccc([N+](=O)[O-])cc2)sc1C | 3.7µM* | ? | 16µM* | 6.3µM* | 25%
Cc1ccc(-c2nc(C3CCN(S(=O)(=O)c4ccc(C(F)(F)F)cc4)CC3)no2)cc1 | -1% | 22% | ? | -11% | 2%
CN(c1cccc(NC(=O)CN(c2ccc(F)cc2)S(C)(=O)=O)c1)S(C)(=O)=O | 1% | 3% | 2% | -4% | -1%
C=CCn1c(SCC(=O)N2CCc3ccccc3C2)nc2sc(CC)cc2c1=O | -1% | ? | 23µM* | ? | 15%
O=C(COC(=O)CCC(=O)c1cccs1)Nc1cccc(F)c1 | -15% | · | 4% | · | 1%
O=C(N/N=C/c1ccccn1)c1cccc([N+](=O)[O-])c1 | ? | 4.5µM* | ? | 13µM* | 16%
O=C1C=C(NNC(=O)c2ccccc2Br)CCC1 | -4% | -4% | 12% | -19% | 2%
Cc1ccc(NC(=O)CNc2ccc(Cl)c(Cl)c2)cc1S(=O)(=O)N(C)C | · | ? | -19% | ? | 13%
Cn1c(SCC(=O)Nc2sccc2C#N)nnc1C1CC1 | -11% | · | 25% | · | 0%
COc1ccc(Cn2c(O)c(/C=N/NC(=O)c3cccnc3)c3ccccc3c2=O)cc1 | ? | 6.3µM* | 18µM* | 0% | ?
CCOc1ccccc1OCC(=O)Nc1cccc(S(=O)(=O)N2CCCCCC2)c1 | 1% | · | ? | · | 17%
CC1=CC2C(C(O)CC3(C)C2CC(C)C32OCOC23COCO3)C2(C)C/C(=C\O)C(=O)C=C12 (centres undefined) | 15µM* | · | · | · | 4.6µM*
CCC(CC)c1nnc(NC(=O)c2ccc([N+](=O)[O-])cc2)s1 | -5% | -11%[10 µM] | 4% | ? | -1%
CCC1CSC(Nc2ccc(C(=O)/C=C/c3cccc(C)c3)cc2)=N1 (centres undefined) | ? | -6%[10 µM] | -6% | ? | 16µM*

Source: PubChem
